Compound activity (PubChem BioAssay)
Compounds with a hit are over-represented: about 0.71% of the library has one in this group of screens.
Eya2 phos inh: blocks the phosphatase activity of human Eya2; O00167; recombinant Eya2, OMFP fluorescence dephosphorylation (OMFP is methylfluorescein phosphate); Potency, µM (highest dose often 76.9 µM), without a hit: top-dose activity, negative = inhibition, most hits filed as inhibitors; hit rate 0.006% among 330,000; also: potency is read from the fitted curve at half-maximal effect
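Eya2 (0.2 uM) preincubated 10 min at ambient with compound, then OMFP substrate added at 50 uM; 10 min reaction in 50 mM HEPES pH 7.5, 50 mM NaCl, 5 uM MgCl2, 0.05% BSA, 1 mM DTT. Fluorescence read at Ex 485/Em 525 nm.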
USP2a block: blocks human ubiquitin-specific protease USP2a. O75604. USP2 core, Ub-CHOP2 coupled fluorogenic reporter, 485/531. Potency, µM (top dose mostly 38.3 µM), for the others: at the top dose activity change, negative = inhibition, hits mostly inhibitors. hit rate 0.01% among 330,000. AID 463254;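 also: potency is read from the fitted curve at half-maximal effect; plate controls were DMSO wells for no effect and full inhibition by NEM control for full effect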
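USP2 core (10nM final) preincubated 30min RT with compound in 20mM Tris-HCl pH 8.0, 2mM CaCl2, 2mM beta-mercaptoethanol, 0.05% CHAPS; 25nM Ub-CHOP2 plus 25nM reporter substrate added, fluorescence (Ex485/Em531) read after 60min.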
PI4K2A inh: PI4K2A (human) kinase inhibition | purified PI4K2A, ADP-Glo luminescence, 1 h; stronger effect = lower value | hit rate 0.13% among 420,000 | activity change, negative = inhibition, % at 76.9 µM | Q9BTU6; in the data active = activity change below about -50%; inconclusive = mostly about -30% to -49%;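 also: -100% = wells without enzyme as full effect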
Target sequence (Q9BTU6 whole entry, looked up): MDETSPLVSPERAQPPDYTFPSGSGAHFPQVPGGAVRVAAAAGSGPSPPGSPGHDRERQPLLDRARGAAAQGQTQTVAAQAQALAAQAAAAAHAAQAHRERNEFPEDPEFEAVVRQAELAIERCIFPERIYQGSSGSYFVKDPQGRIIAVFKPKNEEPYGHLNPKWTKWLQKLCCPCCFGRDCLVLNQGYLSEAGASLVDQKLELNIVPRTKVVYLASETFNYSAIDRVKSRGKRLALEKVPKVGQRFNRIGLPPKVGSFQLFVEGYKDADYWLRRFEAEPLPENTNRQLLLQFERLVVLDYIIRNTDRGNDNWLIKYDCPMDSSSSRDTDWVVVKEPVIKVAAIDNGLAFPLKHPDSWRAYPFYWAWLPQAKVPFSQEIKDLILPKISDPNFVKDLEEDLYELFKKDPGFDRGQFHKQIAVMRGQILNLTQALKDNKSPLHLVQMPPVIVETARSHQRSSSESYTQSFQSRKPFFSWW
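PI4K2A activity was measured by ADP-Glo luminescence: enzyme (4 ug/mL stock) and phosphatidylinositol (1.2 mM stock) in Tris pH 7.5/MgCl2/EGTA/Triton X-100 buffer were reacted with ATP (300 microM stock) for one hour at ambient temperature.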
FBPA coupling cs: coupling enzyme interference in Giardia aldolase counter-screen. coupling enzyme system counterscreen, AmpLite Red fluorescence. activity change, negative = inhibition, % at 58.2 µM, hits read low. hit rate 0.67% among 290,000. AID 2472; in the data active = activity change below about -30%
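Activity here indicates interference with the coupling reaction, not aldolase inhibition. Compounds at 57.5 uM final met coupling enzymes for 10 min at RT; substrate and AmpLite Red detection followed, with a 525/598 nm fluorescence read after 20 min.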
USP1 inh: blocks the human USP1/UAF1 deubiquitinase complex; AID 743255; O94782; hit rate 0.23% among 390,000; Potency, µM (doses to about 57.1 µM), without a hit: top-dose activity change, negative = inhibition, most hits filed as inhibitors; recombinant USP1/UAF1, Ub-Rhodamine cleavage fluorescence; also: potency is read from the fitted curve at half-maximal effect; nearly all actives have a fitted effect of over 60% in size
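In this screen, compounds sit with the deubiquitinase complex (1nM) for 15 min at room temperature before Ub-Rho is added at 150nM final. Fluorescence rise is then followed for 6 reads every 60 seconds.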
GALK inh: blocks human galactokinase activity; P51570; Purified GALK, Kinase-Glo residual ATP luminescence; Potency, µM (series often up to 57.5 µM), inactives show top-dose activity change, negative = inhibition, most hits filed as inhibitors; hit rate 0.007% among 270,000; AID 1868; also: potency is read from the fitted curve at half-maximal effect
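Compounds were pin-transferred into ATP buffer (35 uM final), then GALK plus galactose (5 nM, 100 uM final) was added. After 1 h at room temperature, Kinase-Glo Plus was added and luminescence read after 10 min.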
Numbers without * were called inactive. Unless noted, calls follow the shape of the dose curve; as a rule, active = well fitted curve in the direction sought with a large enough effect; inconclusive = small, poorly fitted or top-dose-only effect, or another doubt; inactive = no such curve, though single readings can be large; an effect the other way counts as inactive or inconclusive. Unless noted, % is scaled to controls: 0 for no effect and ±100 for the full control effect.

For O=S(=O)(Nc1ccc(Cl)cc1NS(=O)(=O)c1ccccc1)c1ccccc1 the results were PI4K2A inh -7 and USP1 inh -1%.
`CCOc1cc(CNc2ccc(N(C)C)cc2)cc(Br)c1OCC(=O)NC(C)(C)C` gave Eya2 phos inh -21%, USP2a block 2%, PI4K2A inh inconclusive, FBPA coupling cs -37*, USP1 inh -20% and GALK inh 0%.
Screening COc1ccc(S(=O)(=O)Nc2cc(SCC(=O)O)c(O)c3ccccc23)cc1 returned Eya2 phos inh 9%, USP2a block 3%, PI4K2A inh inconclusive, FBPA coupling cs -47*, USP1 inh 32µM* and GALK inh -5%.
Cc1ccc(C)c(S(=O)(=O)C(C#N)c2nc3ccccc3nc2N2CCCC2)c1 (centres undefined) was read as Eya2 phos inh -6%, USP2a block -2%, PI4K2A inh -5, FBPA coupling cs -36*, USP1 inh -8% and GALK inh 1%.
Screening CC1CC(=O)c2c(cc3c(-c4c(O)cc(O)c5c(O)c6c(cc45)OC(C)CC6=O)c(O)cc(O)c3c2O)O1 (centres undefined) returned Eya2 phos inh -17%, USP2a block -4%, PI4K2A inh -21, FBPA coupling cs -8, USP1 inh 32µM* and GALK inh -15%.
`COc1ccc(O)c(C(c2c(C)[nH][nH]c2=O)c2c(C)[nH][nH]c2=O)c1` gave Eya2 phos inh 2%, USP2a block 3%, PI4K2A inh -62*, FBPA coupling cs -29, USP1 inh inconclusive and GALK inh 9%.
`COC(=O)NC(c1ccc(F)cc1)C(C(C)=O)C(=O)OC` (centres undefined) gave FBPA coupling cs -4.
`Fc1cccc(NC(=S)Nc2cccnc2)c1` gave Eya2 phos inh -3%, USP2a block 1%, PI4K2A inh 0, FBPA coupling cs 3, USP1 inh -10% and GALK inh 0%.
Screening Cc1ccc(C)c(S(=O)(=O)C(C#N)c2nc3ccccc3nc2N2CCOCC2)c1 (centres undefined) returned Eya2 phos inh -9%, USP2a block 7%, PI4K2A inh 0, FBPA coupling cs 0, USP1 inh -5% and GALK inh -2%.
For O=C(Nc1cccc2c(=O)cc(-c3nn[nH]n3)oc12)c1ccc(OCCCCc2ccccc2)cc1 the results were PI4K2A inh 0.
C#CCCCO/N=C1/C[C@@H](O)[C@@H](O)[C@@H]2[C@@H]3C(=O)N(C(C)(C)C)C(=O)[C@H]3CC[C@@H]12 was read as FBPA coupling cs 1.
CCOc1cc(N2CCOCC2)c(OCC)cc1NC(=O)CSc1n[nH]c(N)n1 was read as Eya2 phos inh -8%, USP2a block 0%, PI4K2A inh 0, FBPA coupling cs -20, USP1 inh -24% and GALK inh 1%.
For CC1CCC2C(=O)N3C(CCC(C)[C@H]3c3cccc(N4CCCC4=O)c3)C(=O)N2C1c1cccc(N2CCCC2=O)c1 (some centres undefined) the results were FBPA coupling cs -2.
`CCCCCCCCCCCCCCCC[N+](C)(C)CCN(Cc1ccc(OC)cc1)c1ncccn1` gave Eya2 phos inh inconclusive, USP2a block 10µM*, PI4K2A inh -1, FBPA coupling cs -1 and USP1 inh inconclusive.
Cc1nc2ccccc2c(=O)n1/N=C/c1ccc2ccccc2c1O was read as Eya2 phos inh -3%, USP2a block -2%, PI4K2A inh 3, FBPA coupling cs -32*, USP1 inh -13% and GALK inh -4%.
`CCO[C@H](Cc1ccc(OCCc2ccc(OS(C)(=O)=O)cc2)cc1)C(=O)O` gave PI4K2A inh -1.
For Cc1ccc(C(=O)O/N=C(\N)c2ccccn2)c(C)c1 the results were Eya2 phos inh 11%, USP2a block 1%, PI4K2A inh -85*, USP1 inh -7% and GALK inh inconclusive.
`C=CCn1c(N)c(C(=O)Nc2ccc(C)c(C)c2)c2nc3ccccc3nc21` gave Eya2 phos inh 14%, USP2a block 2%, PI4K2A inh -6, FBPA coupling cs 5, USP1 inh -17% and GALK inh 2%.
`COc1ccccc1C(=O)O/N=C(\N)c1ccccn1` gave Eya2 phos inh 1%, USP2a block -1%, PI4K2A inh -12, FBPA coupling cs -6, USP1 inh -22% and GALK inh 7%.
